In all, about 320,000 compounds went through this assay and about 2,200 (0.69%) were called active.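 The calls were made as follows: active = inhibition above the mean of all tested compounds plus 3 SD, cutoff set per campaign (cut at about 30% in these data); inactive = the rest.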 Shown is part of a subset that was picked to be rich in actives.
Target: Bcl-2-like protein 1 (Homo sapiens) (UniProt Q07817)
Assay: inhibitors of human Bcl-xL, primary screen, biochemical, fluorescence polarization, HTS (AID 2129);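 also: 0% = DMSO wells and 100% = unlabeled Bim-BH3 peptide competitor; inhibitors lower millipolarization by displacing the labeled peptide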
Conditions: GST-Bcl-xL / FITC-Bim BH3 peptide fluorescence polarization; at 10.9 µM; hits give high values

Sequence of Bcl-2-like protein 1 (Homo sapiens) (Q07817 whole entry, looked up): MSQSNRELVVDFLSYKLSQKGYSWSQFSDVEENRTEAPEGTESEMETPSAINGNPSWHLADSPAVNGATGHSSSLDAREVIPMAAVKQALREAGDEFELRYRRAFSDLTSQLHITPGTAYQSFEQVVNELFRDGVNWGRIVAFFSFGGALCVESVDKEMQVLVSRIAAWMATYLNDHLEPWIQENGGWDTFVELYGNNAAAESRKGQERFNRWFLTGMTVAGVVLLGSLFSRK

inhibition, active:
COc1ncnc2c1N=C1CC(C)(C)CC(N)=C1S2 163%
O=C(C1=C(O)C(=O)N(c2ncccn2)C1c1cccs1)c1ccco1 (stereo not drawn) 94.5%
COCCN1C=C2C(=O)C(C)(OC(=O)C3CCCC3)C(=O)C=C2C=C1c1ccsc1 (stereo not drawn) 34.2%
Cc1cc(C)c(/C=C2\C(=O)Nc3ccccc32)[nH]1 163%
O=C(c1ccc(F)c(S(=O)(=O)N2CCOCC2)c1)N(CCc1ccccc1)Cc1ccccc1 31.7%

inhibition, inactive:
O=C(CSc1nc2ccccc2c(=O)n1-c1ccc(F)cc1)NC1CC1 6.71%
O=c1[nH]c(N2CCOCC2)nc2ccccc12 3.04%
O=C(NCC1(N2CCCCC2)CCCCC1)c1ccc(NS(=O)(=O)c2ccc(F)cc2)cc1 5.4%
CCOc1cc(CNCCN(C)C)c(Cl)cc1OCC(=O)NCCc1ccccc1 -0.08%
FC(F)(F)c1cccc(Nc2ncnc3ccccc23)c1 -2.73%
CCn1c(SCc2ccccc2)nc2cc(OC)c(OC)cc2c1=O 3.12%
O=S(=O)(c1ccc(SCc2ccccc2)nc1)N1CCCCCC1 5.07%
COc1ccc(C(=O)C2CCCN(C(=O)c3ccc(OC)o3)C2)c(C)c1 (stereo not drawn) 7.44%
COc1cc(SC)ccc1C(=O)Nc1cc(C)ccn1 -0.05%
COc1ccccc1N1CCN(c2nc(C)cc(=O)[nH]2)CC1 1.46%
COc1ccc(Cc2nnc(SCC(=O)c3cccc([N+](=O)[O-])c3)n2C)cc1 3.55%
O=C(NCCSCc1ccccc1)c1ccc(Cl)c(S(=O)(=O)N2CCOCC2)c1 1.38%
C/C(=N\NC(=O)c1ccoc1C)c1ccccc1O 4.04%
O=c1c2ccccc2nnn1CSc1nc2sc3c(c2c(=O)n1CC1CCCO1)CCC3 (stereo not drawn) -0.57%
CCOC(=O)C1=C(O)/C(=C/c2ccc(OCC(=O)Nc3ccc(C)cc3)cc2)N=C1C -2.9%
Cc1ccc(CS(=O)(=O)CCC(=O)NCc2ccc(F)cc2)cc1 -0.6%
O=C(C1=C(O)C(=O)N(Cc2ccccc2)C1c1ccco1)c1ccco1 (stereo not drawn) 7.06%
CN(C)CCCCCN(C)Cc1cc2ccccc2o1 0.68%
COc1ccc(CNC(=O)c2c[nH]c3c(OC)cc(OC)cc3c2=O)cc1 1.75%
Cc1cc(F)ccc1N1CCC(N2CCN(C)C(CCO)C2)CC1 (stereo not drawn) 8.78%
Cc1ccc(NC(=O)CSc2nc(=O)n(CCN(C)C)c3c2CCCC3)c(C)c1 0.09%
CN(C(=O)CSc1nnc(-c2ccc3c(c2)OCO3)o1)C1CCS(=O)(=O)C1 (stereo not drawn) 3.5%
CC(=O)Nc1ccc(NS(=O)(=O)c2cc(C)sc2C)cc1 1.44%

Reference: PubChem BioAssay AID2129 (The Scripps Research Institute Molecular Screening Center, 2009)
